Sfp PPTase inh = inhibitors of Bacillus subtilis Sfp phosphopantetheinyl transferase; Q9F4F7; Biochemical Sfp PPTase activity, qHTS; Potency, µM, without a hit: largest response in the series, negative = inhibition, actives largely listed as inhibitors; actives 3.5% (n = 310,000);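 further: the enzyme is Sfp with the accession as filed and its product quenches rhodamine fluorescence; potency means the concentration at half of the fitted maximal effect; 0% = enzyme reaction without inhibitor and -100% = no enzyme wells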
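Sfp 15 nM + cpd, 15 min RT; start w/ rhodamine-CoA 5 uM, BHQ-2-YbbR 12.5 uM (final); 50 mM Hepes pH 7.6, 10 mM MgCl2, 0.01% NP-40, 0.01% BSA; read 525/598 nm at 0 and 30 min.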
Tau fluor cs = counter-screen for tau fibril formation inhibitors | tau K18 P301L Alexa594 fluorescence, heparin fibrillization | Potency, µM (highest dose often 57.7 µM), for the others: top-dose activity change, negative = decrease | actives 0.93% (n = 280,000) | AID 1463; further: potency means the concentration at half of the fitted maximal effect; nearly all actives have a fitted effect of over 55% in size
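Human K18 P301L tau (15 uM unlabeled plus 0.24 uM Alexa 594-labeled, final) in 100 mM sodium acetate pH 7 was mixed with compound and 20 uM heparin and incubated 6 hr at 37 C.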
Tau fibril ThT = blocks human tau fibril formation measured by thioflavin T; P10636; recombinant tau K18 P301L (four-repeat tau fragment), heparin-induced fibrillization, ThT fluorescence; Potency, µM (doses to about 57.4 µM), inactives show top-dose activity, negative = inhibition, hits mostly inhibitors; actives 2.1% (n = 270,000); further: potency means the concentration at half of the fitted maximal effect; nearly all actives have a fitted effect of over 55% in size
Target sequence (P10636 561-689 P618L limits assumed): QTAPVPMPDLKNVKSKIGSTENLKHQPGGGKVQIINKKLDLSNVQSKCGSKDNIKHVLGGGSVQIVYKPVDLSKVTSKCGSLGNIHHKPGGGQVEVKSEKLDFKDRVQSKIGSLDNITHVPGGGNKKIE
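K18 P301L tau (15 uM + 0.24 uM Alexa 594-tagged), heparin 20 uM, NaOAc pH 7, 6 h 37 C; ThT 30 uM, 1 h RT, ex 450/em 510 nm.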
Tau fibril FP = inhibitors of human tau fibril formation. Potency, µM (highest dose often 57.7 µM), for the others: at the highest dose activity, negative = inhibition, hits mostly inhibitors. actives 0.39% (n = 280,000). P10636. AID 1468. K18 P301L tau heparin fibrillization, Alexa594 FP, 6 h; further: potency means the concentration at half of the fitted maximal effect; nearly all actives have a fitted effect of over 55% in size
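Human tau K18 […] P301L fragment, 15 uM unlabeled plus 0.24 uM Alexa 594-labeled tau (final), with compound and 20 uM heparin in 100 mM sodium acetate pH 7; 6 hr at 37 C, then Alexa 594 FP read.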
G9a block = blocks human histone lysine methyltransferase G9a; Q96KQ7; G9a H3K9 monomethylation, AlphaScreen, 2 h; Potency, µM (titrated, usually from 102 µM), for inactives: top-dose activity, negative = inhibition, most hits filed as inhibitors; actives 8.8% (n = 350,000); further: potency means the concentration at half of the fitted maximal effect; nearly all actives have a fitted effect of over 75% in size
Target sequence (Q96KQ7 913-1193 limits assumed): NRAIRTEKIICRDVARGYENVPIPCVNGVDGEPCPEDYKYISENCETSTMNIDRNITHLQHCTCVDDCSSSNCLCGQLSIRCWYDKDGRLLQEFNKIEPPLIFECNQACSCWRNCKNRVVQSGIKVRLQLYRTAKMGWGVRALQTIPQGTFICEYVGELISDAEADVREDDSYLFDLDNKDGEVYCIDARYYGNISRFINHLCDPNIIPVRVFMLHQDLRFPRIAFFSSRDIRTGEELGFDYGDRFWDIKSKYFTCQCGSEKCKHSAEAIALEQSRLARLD
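AlphaScreen read-out: biotin-H3K9 peptide (500 nM) methylation by 20 nM enzyme with 20 uM SAM, 2 h at room temperature after 15 min compound preincubation; anti-monomethyl H3K9 antibody plus donor/acceptor beads, 10 min dark.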
Coupling enz = coupling enzyme interference in Giardia aldolase counter-screen | coupling enzyme system counterscreen, AmpLite Red fluorescence | actives 0.67% (n = 290,000) | AID 2472 | activity change, negative = inhibition, % at 58.2 µM, hits read low; in the data active means activity change below about -30%
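Fluorescence at 525 nm excitation and 598 nm emission measured inhibition of the coupled detection system without aldolase. Compounds (at 57.5 uM final) were preincubated 10 min at room temperature with coupling enzyme reagent before a 20 min substrate/AmpLite Red step.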
An asterisk follows results filed as active; [ ] = another dose, or the depositor's remark. Hits are enriched below; roughly 11% of the tested compounds scored in any of these assays. Unless noted, the call rests on the fitted dose curve; in most records, active means well fitted curve in the direction sought with a large enough effect; inconclusive means small, poorly fitted or top-dose-only effect, or another doubt; inactive means no such curve, though single readings can be large; an effect the other way counts as inactive or inconclusive. Unless noted, on the % scale 0 is the no-effect control and ±100 the full control effect.

What do the screens show for `CCOc1ccc(NC(=O)c2sc3ccccc3c2Cl)cc1`?
Tau fluor cs: -6%; Tau fibril ThT: inconclusive; Tau fibril FP: 6%; G9a block: 14%[59 µM]

What do the screens show for `CCn1c(-c2ccc3[nH]c(C)c(C)c3c2)n[nH]c1=S`?
Sfp PPTase inh: -27%; Tau fluor cs: -14%; Tau fibril ThT: inconclusive; Tau fibril FP: 5%; G9a block: 2.8µM*; Coupling enz: 0

Results for Cc1ccc(NC(=O)Nc2csc3c2CCCC3)c(C)c1 ?
Tau fluor cs: -23%; Tau fibril ThT: inconclusive; Tau fibril FP: 11%; G9a block: 3%[59 µM]

Results for CCOc1ccc(S(=O)(=O)NCc2ccccc2Cl)cc1C(N)=O ?
Sfp PPTase inh: -15%; Tau fluor cs: -24%; Tau fibril ThT: -23%; Tau fibril FP: -4%; G9a block: 1%; Coupling enz: -37*

What do the screens show for `CC(C)OP(=O)(CCP(=O)(OC(C)C)OC(C)C)OC(C)C`?
Sfp PPTase inh: 0%; Tau fluor cs: 8%; Tau fibril ThT: 0%; Tau fibril FP: -4%; Coupling enz: 3

How did CCc1c(C(=O)Nc2ccccc2)c(C)[nH]c(=S)c1C#N do in these assays?
Sfp PPTase inh: 56µM*; Tau fluor cs: -10%; Tau fibril ThT: -21%; Tau fibril FP: -6%; G9a block: 1.6µM*; Coupling enz: -6

What do the screens show for `CCc1nc(NCc2ccccn2)c2oc3ccccc3c2n1`?
Sfp PPTase inh: 13%; Tau fluor cs: -13%; Tau fibril ThT: -15%; Tau fibril FP: -9%; G9a block: 25µM*; Coupling enz: -3

What do the screens show for `NC(=O)NC(CC(=O)NNC(=O)c1ccccn1)c1ccccc1Cl` (stereo unspecified)?
G9a block: 14%[12.7 µM]

What do the screens show for `COc1ccc2c(c1-c1c3c(cc(Br)c1OC)CCCC3)CCCC2`?
Sfp PPTase inh: 8%; Tau fluor cs: -5%; Tau fibril ThT: -10%; Tau fibril FP: 11%; Coupling enz: 2

Results for O=C(Nc1ccccn1)c1cc(-c2ccc(Cl)s2)nc2ccccc12 ?
G9a block: 13%[12.7 µM]

What do the screens show for `CN(C)CCCN(C(=O)c1ccc(C(=O)c2ccccc2)cc1)c1nc2ccc(F)cc2s1`?
Sfp PPTase inh: -23%; G9a block: inconclusive; Coupling enz: 5

How did COc1ccc(CCN(C)C(=O)c2cncc(Br)c2)cc1OC do in these assays?
Sfp PPTase inh: 13%; G9a block: 11%; Coupling enz: 1

Results for CC1CCC(N2CCN(S(=O)(=O)Cc3ccccc3)CC2)CC1 (stereo unspecified) ?
Sfp PPTase inh: -7%; G9a block: 25µM*; Coupling enz: 3

How did O=C(c1ccco1)N1CCN(CC(O)Cn2c3ccccc3c3ccccc32)CC1 (stereo unspecified) do in these assays?
Sfp PPTase inh: -6%; Tau fluor cs: -29%; Tau fibril ThT: inconclusive; Tau fibril FP: 1%; G9a block: inconclusive; Coupling enz: 3

Results for CC(C)=CCN1CCN(Cc2cnc(N3CCOCC3)s2)CC1CCO (stereo unspecified) ?
Sfp PPTase inh: inconclusive; Tau fluor cs: -19%; Tau fibril ThT: inconclusive; Tau fibril FP: -3%; G9a block: 16µM*; Coupling enz: 1

What do the screens show for `O=C(Nc1ccc(OC(F)F)c(Cl)c1)Nc1ccc2c(c1)OCO2`?
Sfp PPTase inh: 0%; Tau fluor cs: 5µM*[quencher]; Tau fibril ThT: inconclusive; Tau fibril FP: 13%; G9a block: 13%[59 µM]; Coupling enz: 0

Results for CCCN1C(=O)/C(=C/c2c(NCCCOCC)nc3c(C)cccn3c2=O)SC1=S ?
Sfp PPTase inh: -5%; Tau fluor cs: -8%; Tau fibril ThT: -9%; Tau fibril FP: inconclusive; G9a block: -37%[59 µM]; Coupling enz: 0

How did O=C(c1cccc([N+](=O)[O-])c1)N1CCN(S(=O)(=O)/C=C/c2ccccc2)CC1 do in these assays?
G9a block: 8.9µM*

Results for CN1C(=O)CSc2ccc(NC(=O)NCCC3=CCCCC3)cc21 ?
Sfp PPTase inh: -1%; Tau fluor cs: 14µM*[quencher]; Tau fibril ThT: -27%; Tau fibril FP: inconclusive; G9a block: 1%; Coupling enz: 5

Results for Cc1ccc2c(c1)-c1c(ssc1=S)C(C)(C)N2C(=O)CSc1nncn1C ?
Sfp PPTase inh: inconclusive; Tau fluor cs: -22%; Tau fibril ThT: inconclusive; Tau fibril FP: -7%; G9a block: inconclusive; Coupling enz: 5

What do the screens show for `CC(=O)c1c(O)c(C)c(O)c2c1OC1=CC(=O)C(C(C)=O)C(=O)[C@@]12C` (stereo partly specified)?
Sfp PPTase inh: 22%; Tau fluor cs: 1%; Tau fibril ThT: 10%; Tau fibril FP: -1%; G9a block: 50µM*; Coupling enz: 16

How did CCOC(=O)CC(NC(=O)c1cc2cc(Cl)ccc2oc1=O)c1ccc(C)cc1 (stereo unspecified) do in these assays?
Tau fluor cs: -22%; Tau fibril ThT: -13%; Tau fibril FP: -10%; G9a block: -7%[59 µM]

What do the screens show for `O=C1CCCC(O)=C1C(C#Cc1ccccc1)C1=C(O)CCCC1=O`?
Sfp PPTase inh: -77%; Tau fluor cs: inconclusive; Tau fibril ThT: inconclusive; Tau fibril FP: -10%; G9a block: 0.89µM*; Coupling enz: -2

Results for Cc1ccc(/C=N/NC(=O)c2ccncc2)o1 ?
Sfp PPTase inh: -19%; Tau fluor cs: -4%; Tau fibril ThT: 1%; Tau fibril FP: -3%; G9a block: -17%[59 µM]; Coupling enz: 1

What do the screens show for `Cc1ccc(C(=O)Nc2cccc(C(=O)OCc3cc(=O)n4c5c(sc4n3)CCCC5)c2)cc1`?
Tau fluor cs: -15%; Tau fibril ThT: inconclusive; Tau fibril FP: 6%; G9a block: 8%[12.7 µM]

What do the screens show for `COC(=O)c1c(NC(=O)C(Cl)Cl)sc2c1C(C(=O)OC)CC2` (stereo unspecified)?
Sfp PPTase inh: -18%; Tau fluor cs: -26%; Tau fibril ThT: inconclusive; Tau fibril FP: 3%; G9a block: 0%; Coupling enz: 4

How did Cc1ccc(-n2c(=O)[nH]c3sc4c(c3c2=O)CCCC4)cc1 do in these assays?
Tau fluor cs: -23%; Tau fibril ThT: inconclusive; Tau fibril FP: -5%; G9a block: 5%[59 µM]

How did CC1(C)Cc2c(c(N3CCOCC3)nc3snc(N)c23)CO1 do in these assays?
Sfp PPTase inh: -2%; Tau fluor cs: -12%; Tau fibril ThT: 13µM*; Tau fibril FP: inconclusive; G9a block: 12%; Coupling enz: -2

How did CC(C)=CCc1c2c(c3occ(-c4ccc(O)c(O)c4)c(=O)c3c1O)C=CC(C)(C)O2 do in these assays?
Sfp PPTase inh: 37%; Tau fluor cs: 3.5µM*[quencher]; Tau fibril ThT: inconclusive; Tau fibril FP: 25µM*; Coupling enz: -11

What do the screens show for `Nc1nc(-c2ccc(Cl)cc2)c(N=Nc2ccc(S(=O)(=O)N3CCOCC3)cc2)s1`?
Sfp PPTase inh: -4%; Tau fluor cs: 11µM*[quencher]; Tau fibril ThT: 14µM*; Tau fibril FP: inconclusive; G9a block: inconclusive; Coupling enz: 1

Compound activity as filed in PubChem.
